Publication PMC5540273 (PLoS ONE, 2017)

Experiments:
Details in all cases: concentration: 1 μM, replicates: in singlicate; n = 1
[1] = tested on: T1, YANK1
T1 construct: gene STK32A

[2] = tested on: T2, YANK2
T2 construct: gene STK32B

[3] = tested on: T3, YANK3
T3 construct: gene STK32C

[4] = tested on: T4, YES
T4 construct: gene YES1

[5] = tested on: T5, YSK1
T5 construct: gene STK25

[6] = tested on: T6, YSK4
T6 construct: gene MAP3K19

[7] = tested on: ZAK
[8] = tested on: ZAP70
[9] = tested on: T7, p38-alpha
T7 construct: gene MAPK14

[10] = tested on: T8, p38-beta
T8 construct: gene MAPK11

[11] = tested on: p38-delta
[12] = tested on: T9, p38-gamma
T9 construct: gene MAPK12
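Further: KINOMEscan kinase panel screen.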

| SMILES | %Inh [1] | %Inh [2] | %Inh [3] | %Inh [4] | %Inh [5] | %Inh [6] | %Inh [7] | %Inh [8] | %Inh [9] | %Inh [10] | %Inh [11] | %Inh [12] |
| --- | --- | --- | --- | --- | --- | --- | --- | --- | --- | --- | --- | --- |
| COc1ccc(-n2cnc3c(N)ncnc32)cc1 [SKF-97236] | 0% | 10% | 0% | 0% | 0% | 34% | 15% | 0% | 0% | 21% | 0% | 12% |
| COc1cccc(C2=C(Nc3cccc(C(=O)O)c3)C(=O)NC2=O)c1 [SB-390770] | 12% | 0% | 16% | 8% | 0% | 14% | 41% | 7% | 0% | 11% | 34% | 0% |
| COc1cc2ncn(-c3cc(OCc4ccncc4Br)c(C(N)=O)s3)c2cc1OC [GW854278] | 0% | 0% | 0% | 0% | 0% | 61% | 15% | 0% | 4% | 0% | 30% | 10% |
| CN(C)c1cc(-c2ccc3c(N)n[nH]c3c2)nc(N)n1 [GSK2219329] | 7% | 0% | 0% | 1% | 12% | 16% | 92.5% | 0% | 0% | 0% | 37% | 0% |
| COc1ccc(-c2cc3c(C)nc(N)nc3n([C@H]3CC[C@H](O)CC3)c2=O)cn1 | 0% | 0% | 0% | 0% | 0% | 0% | 0% | 0% | 0% | 0% | 0% | 100% |
| COc1ccc(CNC(=O)NC2CCN(c3ccnc(Nc4ccc(F)cc4)n3)C2)cc1 (stereo not drawn) [GSK1379706] | 12% | 0% | 0% | 0% | 25% | 0% | 0% | 20% | 44% | 0% | 38% | 4% |
| Nc1n[nH]c2nnc(-c3ccccc3)c(-c3ccccc3)c12 [GW554060] | 7% | 0% | 26% | 17% | 0% | 16% | 5% | 0% | 0% | 0% | 27% | 0% |
| Cc1ccc(Oc2ccc(Nc3ncnc4cc[nH]c34)cc2C)cn1 | 5% | 22% | 11% | 3% | 0% | 14% | 5% | 0% | 5% | 28% | 30% | 35% |
| CCn1c(-c2nonc2N)nc2ccccc21 [SB-693162/GW549034] | 46% | 0% | 0% | 0% | 0% | 87% | 0% | 0% | 23% | 1% | 0% | 10% |
| FC(F)(F)c1ccc(-c2ncn(CCCN3CCOCC3)c2-c2ccncc2)cc1 [SB-217780] | 17% | 1% | 7% | 3% | 0% | 10% | 17% | 12% | 25% | 5% | 42% | 2% |
| COc1cc(OC)cc(-c2cc3cnc(N)nc3nc2NC(=O)NC(C)(C)C)c1 | 11% | 19% | 0% | 100% | 0% | 15% | 15% | 0% | 6% | 7% | 0% | 9% |
| CCC(=O)c1c(-c2ccccc2)c2cc(Cl)ccc2c(=O)n1Cc1ccc(C(=O)O)cc1 | 0% | 4% | 5% | 0% | 0% | 0% | 0% | 0% | 23% | 0% | 4% | 0% |
| Cc1nc(N(C)[C@H]2CN(C(=O)CC#N)CC[C@H]2C)c2cc[nH]c2n1 | 0% | 0% | 6% | 18% | 0% | 0% | 0% | 0% | 0% | 1% | 0% | 11% |
| CCc1nc(-c2cccc(C)c2)c(-c2ccncc2)s1 | 36% | 16% | 0% | 7% | 0% | 8% | 0% | 0% | 72% | 52% | 0% | 10% |
| COc1cc2nccc(Nc3cccc(Oc4ccccc4)c3)c2cc1OC.Cl [GW284543] | 5% | 0% | 1% | 19% | 0% | 0% | 17% | 0% | 0% | 0% | 22% | 0% |
